Assay results: PubChem BioAssay (NCI)
About 83,000 compounds went through this panel and 20% of them were active in at least one assay; those are over-represented in the sample as a whole.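 Treatment: one concentration, 48 hours, 96-well format. Scoring: percent growth, with anything below 10 considered active.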 Unmarked numbers belong to inactive results. Calls of active or inactive are those of the source.

Experiments:
Experiment in all cases: NCI-60 one-dose screen, 48 h (100 = growth as untreated, 0 = no growth, -100 = all killed)
Details in all cases: 10 µM unless noted
BT-549 breast = test system: BT-549 breast
MDA-MB-435 melanoma = test system: MDA-MB-435 melanoma
SW-620 colon = test system: SW-620 colon
MCF7 breast = test system: MCF7 breast
HCT-116 colon = test system: HCT-116 colon
HCC-2998 colon = test system: HCC-2998 colon
KM12 colon = test system: KM12 colon

Structure (SMILES) | growth (BT-549 breast) | growth (MDA-MB-435 melanoma) | growth (SW-620 colon) | growth (MCF7 breast) | growth (HCT-116 colon) | growth (HCC-2998 colon) | growth (KM12 colon)
CN(C)c1nc(N)nc(Cn2c(-c3nonc3N)nc3ccccc32)n1 | 91.8% | 7.85% (active) | 52.4% | 66.5% | 71.5% | 82.7% | 55.4%
COc1c(O)cc2oc3cc(O)c(CC=C(C)C)c(O)c3c(=O)c2c1C/C=C(\C)CCC=C(C)C | 99.3% | 78.4% | 41.5% | 21.9% | -29.6% (active) | -0.115% (active) | 25%
OCc1nnn(-c2ccccc2)c1CO | 157% | 114% | 105% | 106% | 105% | 119% | 116%
CCCCCCCCCCCCCCCCN=C(CC(=O)O)C(=O)O | 101% | 96.7% | 101% | 86.5% | 87.2% | 104% | 100%
c1cnc2n[nH]c(Nc3ncnc4c3sc3ncccc34)c2c1 | 106% | 101% | 101% | 91.3% | 96.2% | 108% | 103%
CC(C)[C@H]1CC[C@H]2[C@@H](CC[C@H]3[C@](C)(CN)CCC[C@]23C)C1 | 99.4% | 1.77% (active) | -12.2% (active) | -55.8% (active) | 5.32% (active) | 29.3% | 36.7%
COc1cc(/C=C/C(=O)N2CCN(C(=O)/C=C/c3ccccc3)CC2)cc(OC)c1OC | 104% | 111% | 109% | 110% | 105% | 102% | 118%
O=C1CC(=O)N(c2ccccc2)O1 | 101% | 104% | 101% | 115% | 101% | 105% | 109%
C[C@]12CC[C@@H]3c4ccc(O)c([N+](=O)[O-])c4CC[C@H]3[C@@H]1CC[C@@H]2NS(=O)(=O)c1ccc(C(F)(F)F)cc1 | 30.9% | 17.3% | 34.2% | 11.8% | 15.5% | 53.8% | 19.9%
Cc1cc(C)c2c(c1)N1OC(C2)C[C@H]1/C=C/c1ccccc1 (stereo not given in full) | 105% | 87.2% | 108% | 88% | 84.6% | 98.2% | 107%
CCC1=C(c2ccc(OC)cc2)C(C)Oc2cc(OC(C)=O)ccc21 (stereo not given) | 95.4% | 40.7% | 90.5% | 82.4% | 74.5% | 107% | 77.7%
CC(O)c1nc2c(c(=O)n(C)c(=O)n2C)n1C (stereo not given) | 109% | 111% | 110% | 102% | 90.2% | 103% | 113%
CCN(CC)c1ccc(N=Nc2cc(Cl)ccc2Cl)c(NC(=O)CCC(=O)O)c1 | 120% | 115% | 105% | 93.2% | 99.7% | 107% | 101%
CC1=CC(=O)C(C(C)=Nc2ccccc2Cl)C(=O)O1 (stereo not given) | 121% | 111% | 91.6% | 118% | 100% | 119% | 108%
O=C(C(=O)N1CCOCC1)c1ccc(OC2OC(CO)C(O)C(O)C2O)cc1 (stereo not given) | 108% | 108% | 105% | 95.2% | 105% | 127% | 112%
COC(=O)CCC1=C(C)C(C)=N/C1=C\c1[nH]c(-c2ccc[nH]2)cc1OC | 29.2% | -5.95% (active) | 7.46% (active) | 4.8% (active) | -59.8% (active) | 12.5% | 12.7%
Cc1cc(=O)n2n1-c1ccc(Cl)cc1NC(=O)C2 | 104% | 88.2% | 109% | 94.1% | 107% | 110% | 114%
C=C(C[C@@](O)(C(=O)Oc1ccccc1)C(=O)C1CCCCC1)c1ccccc1 | 105% | 102% | 107% | 100% | 92.7% | 105% | 105%

Structure (SMILES) | growth (BT-549 breast) | growth (MDA-MB-435 melanoma) | growth (SW-620 colon) | growth (MCF7 breast) | growth (HCT-116 colon) | growth (HCC-2998 colon) | growth (KM12 colon)
COc1ccc2nc(NC(=O)c3cc(-c4ccc(F)cc4)n4nc(-c5ccccc5)cc4n3)sc2c1 | 53.5% | 96.2% | 94.7% | 86.8% | 61.5% | 98.6% | 74.1%
CC/C(=C\c1ccc(N(C)C)cc1)c1nc2ccccc2c(=O)[nH]1 | 60.3% | 108% | 120% | 98.2% | 108% | 93% | 119%
Cc1cc2c(cc1C)Nc1sc(NC(=O)CN3CCN(C)CC3)nc1C(=O)N2 | 109% | 111% | 116% | 97.5% | 101% | 101% | 102%
Cc1nc(N)[nH]c(=O)c1C | 45.1% | 106% | 125% | 95% | 101% | 81.1% | 122%
O=C(Nc1ccccc1Cl)c1cnc2ccc(C3CCNCC3)cn12 | 97.8% | 86% | 96.6% | 83.6% | 58.2% | 123% | 110%
COc1ccc(C2CC(c3cccc(Nc4ccnc5cc(Cl)ccc45)c3)=NN2C=O)cc1 (stereo not given) | 30.9% | -36% (active) | 18.7% | 22.4% | 7.09% (active) | 35.4% | 23.1%
COc1ccc(C2=NN(C(=O)c3cc(OC)c(OC)c(OC)c3)C(c3ccc(C#N)cc3)C2)cc1OC (stereo not given) | 28.6% | -40.4% (active) | 16.1% | 27% | 13.6% | 35.2% | 15.1%
Cn1cc(-c2nc(-c3c[nH]c4ncc(F)cc34)cs2)c2cccnc21 | 108% | 98.2% | 104% | 77.9% | 101% | 81.6% | 99.3%
Cc1nc2c(O)cccc2cc1CO | 149% | 109% | 108% | 96.8% | 107% | 103% | 113%
Cc1nn(-c2ccc(Cl)cc2)c2nc3c(nc12)C(=O)C(=O)c1ccccc1-3 | 92.1% | 97.7% | 67.2% | 49.7% | 80.2% | 66.6% | 61.9%
ClC1=C(Cl)C(=C2C(Cl)=C(Cl)C(Cl)=C2Cl)C(Cl)=C1Cl | 107% | 105% | 102% | 90.3% | 101% | 109% | 104%
COC(=O)[C@]12CC[C@@H](C)[C@H](C)[C@@H]1C1=CC[C@@H]3[C@@]4(C)C[C@@H](OC(=O)c5ccco5)[C@H](O)[C@@](C)(CO)[C@@H]4[C@H](O)C[C@@]3(C)[C@]1(C)CC2 | -68.1% (active) | -86.7% (active) | -81.4% (active) | -73.7% (active) | -63.3% (active) | -89.1% (active) | -85.8% (active)
CC(C)C(=O)Cc1cnccn1 | 110% | 101% | 102% | 103% | 109% | 104% | 112%
O=C(Nc1ccc(C2=NCCCN2)cc1)Nc1ccc(C2=NCCCN2)cc1 | 100% | 95.3% | 99.4% | 94% | 67.4% | 117% | 100%
Oc1[nH]c2ccc(Cl)cc2c1/C=c1/ccc2c(c1)N=C(c1ccc(C(F)(F)F)cc1)N=2 | 88.4% | 42.7% | 84.3% | 27.6% | 50.1% | 61.5% | 45.4%
O=C(CSCC(=O)N/N=C/c1ccccc1O)N/N=C\c1ccccc1O | 1.06% (active) | 50.9% | 39.3% | 19.5% | 16.6% | 30.1% | 37.3%
C/C(=N/N=C(N)N)c1ccc(Cl)cc1 | -0.709% (active) | 71.7% | 112% | 83.9% | 85.7% | 57.8% | 93.2%
